From PubChem BioAssay (EPA / NIEHS)
The source made the active and inactive calls. Rule for the calls: active = hit-call score of the fitted dose curve at least 0.9, where 1 is the maximum; inactive = score below 0.9.

These molecules were tested on succinate dehydrogenase complex iron sulfur subunit B (SDHB), SDHB (gene 6390) (assay: LTEA_HepaRG_SDHB: Life Technologies and Expression Analysis (LTEA) Assay for succinate dehydrogenase complex iron sulfur subunit B (SDHB) using HepaRG (AID 2283528)). Details: mRNA level, 48 h; actives raise or lower the signal.
Protocol: LTEA_HepaRG is a cell based, multiplexed-readout assay that uses HepaRG, a human liver cell line, with measurements taken at 48 hours after chemical dosing on a 96-well plate.LTEA_HepaRG_SDHB is one of 102 assay component(s) measured in the LTEA HepaRG cell culture assay. It is a marker of Cell proliferation, survival, death.Data from the assay component LTEA_HepaRG_SDHB was analyzed into 1 endpoint. This assay endpoint, LTEA_HepaRG_SDHB, was analyzed with bidirectional fitting relative to DMSO as the negative control and baseline of activity. Using a type of inducible reporter, measures of mRNA induction for gain or loss-of-signal activity can be used to understand regulation of transcription factor activity. To generalize the intended target to other relatable targets, this assay endpoint is annotated to the oxidoreductase intended target family, where the subfamily is ubiquinone.
A total of 1060 chemcials from the ToxCast library were tested in eight-point concentration-response experiments. Cell culture and cytotoxicity assays were conducted at Thermo Fisher Scientific's Custom Services facility (Madison, WI). A single lot of human HepaRG cells (Thermo Fisher Scientific, Frederick, MD) was used for the cell culture experiments. 96-well format collagen type I coated plates of human HepaRG cells were prepared using established methods. Briefly, cryopreserved HepaRG cells were thawed, plated at a density of approximately 100,000 cells/well in HepaRG Thaw, Plate, and General Purpose media (HPRG770, Thermo Fisher Scientific), and incubated for 48 hours. 0.5% DMSO was selected as vehicle control to balance the requisite need of DMSO in HepaRG cultures to maintain differentiation (for example, baseline metabolism, proportions of hepatocytes vs. cholangiocytes), while enabling further hepatic receptor pathway activation (for example, PXR and CAR) in response to chemical exposure. 48 hours after plating, the culture medium was replaced with HepaRG Serum-Free Incudtion Media. Cells were exposed to each test chemical in duplicate and maintained in CO2 incubators for another 48 hours. Chemical plates were thawed to room temperature and 200x concentrations of treatment groups were prepared. 8-point conentration-reponse curves were made with the highest exposure at 100 uM, followed by half-log dilutions, all in 0.5% DMSO. Each test plate contained variouse controls, induction positive controls (1mM phenobarbital), cytotoxicity positive controls ([…] aflatoxin B1), vehicle controls (0.5% DMSO), and total lysis controls (0.5% DMSO). Cell morphology images were taken using an Essen IncuCyte FLR automated microscope, with six 96-well plates imaged in about 24 minutes. Images were captured and exported and JPEG files. Spent culture media was transfered to black-well plates for the LDH assay, and remaining media was sorted at -80 C for later use. Cells were treated with RLT buffer and frozen until shipped for gene expression analysis. Total RNA was isolated from the cell suspension in 75 uL of Buffer RLT (Qiagen, Germantown, MD 20874) by Quintiles/Expression Analysis (Durham, NC) using a custom isolation procedure. Total RNA from each plate well was transferred to a preamplification plate. Fluidigm's 96.96 Dynamic ArrayTM (Fluidigm, Amsterdam, the Netherlands) technology was used for gene expression analyses by quantitative reverse transcription polymerase chain reaction (qRT-PCR, performed by Quintiles/Expression Analysis, Durham, NC)89. Standard TaqManTM Assays (Applied Biosystems/ThermoFisher Scientific, Foster City, CA) were used to assess the expression of 93 genes selected based on their selectivity and sensitivity to important hepatic receptors known to be modulated by environmental chemicals; importance in human hepatocyte functionality; and hepatotoxicity. […]

Row | Structure (SMILES) | outcome | AC50
1 | C[Si](Cn1cncn1)(c1ccc(F)cc1)c1ccc(F)cc1 | inactive | 
2 | CSc1nnc(C(C)(C)C)c(=O)n1N | inactive | 
3 | CC1(C(=O)Nc2ccc(O)c(Cl)c2Cl)CCCCC1 | inactive | 
4 | FC(F)C(F)(F)OCC(Cn1cncn1)c1ccc(Cl)cc1Cl (stereo not given) | inactive | 
5 | CCC(=NOC/C=C/Cl)C1=C(O)CC(C2CCOCC2)CC1=O (stereo not given) | inactive | 
6 | CCOC(=O)COc1cc(-c2nn(C)c(OC(F)F)c2Cl)c(F)cc1Cl | inactive | 
7 | CCOP(=S)(OCC)OC(Cl)C(Cl)(Cl)Cl (stereo not given) | inactive | 
8 | CC(COc1ccc(Oc2ccccc2)cc1)Oc1ccccn1 (stereo not given) | inactive | 
9 | CCOP(=S)(OCC)Oc1cc(C)nc(C(C)C)n1 | inactive | 
10 | CCOP(=O)(SC(C)CC)N1CCSC1=O (stereo not given) | inactive | 
11 | CCCOCC(=Nc1ccc(Cl)cc1C(F)(F)F)n1ccnc1 | inactive | 
12 | CNC(=O)Oc1cccc2c1OC(C)(C)O2 | inactive | 
13 | COP(=O)(OC)OC(Br)C(Cl)(Cl)Br (stereo not given) | inactive | 
14 | CCCOc1nn(C(=O)NS(=O)(=O)c2ccccc2C(=O)OC)c(=O)n1C | inactive | 
15 | C[N+]1(C)CCCCC1 | inactive | 
16 | CCC(=O)Nc1ccc(Cl)c(Cl)c1 | inactive | 
17 | CCCCOC(=O)[C@@H](C)Oc1ccc(Oc2ccc(C#N)cc2F)cc1 | inactive | 
18 | CN(C)NC(=O)CCC(=O)O | inactive | 
19 | COc1cc(OC)nc(Sc2cccc(Cl)c2C(=O)O)n1 | inactive | 
20 | CCOP(=O)(OCC)Oc1cc(C)nc(C(C)C)n1 | inactive | 

Row | Structure (SMILES) | outcome | AC50
21 | CCCCSP(=O)(SCCCC)SCCCC | inactive | 
22 | C#CCC1=C(C)C(OC(=O)C2C(C=C(C)C)C2(C)C)CC1=O (stereo not given) |  | 9.87 µM (active)
23 | Cc1nn(-c2cc(NS(C)(=O)=O)c(Cl)cc2Cl)c(=O)n1C(F)F | inactive | 
24 | N#CSCSC#N | inactive | 
25 | C#CC(C)(C)NC(=O)c1cc(Cl)cc(Cl)c1 | inactive | 
26 | CC(C)=CC1C(C(=O)OCN2C(=O)C3=C(CCCC3)C2=O)C1(C)C (stereo not given) | inactive | 
27 | Cc1ccn2nc(S(=O)(=O)Nc3c(F)cccc3F)nc2n1 | inactive | 
28 | CN1COCN(Cc2cnc(Cl)s2)C1=N[N+](=O)[O-] | inactive | 
29 | O=[N+]([O-])c1cc(C(F)(F)F)c(Cl)c([N+](=O)[O-])c1Nc1ncc(C(F)(F)F)cc1Cl | inactive | 
30 | CCCCOC(=O)c1ccccc1C(=O)O | inactive | 
31 | C=C(C)[C@H]1Cc2c(ccc3c2O[C@@H]2COc4cc(OC)c(OC)cc4[C@@H]2C3=O)O1 |  | 0.358 µM (active)
32 | CNC(=O)ON=C(SC)C(=O)N(C)C | inactive | 
33 | CCOP(=S)(OCC)Oc1ccc([N+](=O)[O-])cc1 | inactive | 
34 | CNC(=O)ON=C(C)SC | inactive | 
35 | COP(=O)(OC)SCn1c(=O)oc2cc(Cl)cnc21 | inactive | 
36 | CCc1cnc(C2=NC(C)(C(C)C)C(=O)N2)c(C(=O)O)c1 (stereo not given) | inactive | 
37 | CN(C)C(=O)Nc1cccc(C(F)(F)F)c1 | inactive | 
38 | CN(C)[C@@H]1C(=O)C(C(N)=O)=C(O)[C@@]2(O)C(=O)C3=C(O)c4c(O)cccc4[C@@](C)(O)[C@H]3[C@H](O)[C@@H]12 | inactive | 
39 | CC(C)N(C(=O)SCC(Cl)=C(Cl)Cl)C(C)C | inactive | 
40 | COc1cccc(C(=O)NN(C(=O)c2cc(C)cc(C)c2)C(C)(C)C)c1C | inactive | 
